Experimental data taken from PubChem BioAssay AID624498 (National Center for Advancing Translational Sciences (NCATS), 2012).
Activity calls are given as the source filed them.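 The calls were made as follows: active = a band for the stress protein GRP78 appears on a western blot of treated cells; inactive = no band seen on the blot.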

Test: Hit Validation Western Blot Assay for Inducers of ERSR: Assessment of GRP78 Upregulation
Conditions: cells, 4-24 h
Description: Primary protein unfolding takes place for many diseases, including diabetes and hypoxia, , and triggers a reaction in the cells called ER stress response (ERSR). ). ERSR is designed as a repair mechanism, but ultimately leads to cell death via apoptosis if conditions triggering protein unfolding persist (1). The molecular clue to ERSR activation is the enhancement of the expression of key molecular chaperones, including the glucose regulated protein (GRP) 78. GRP78 is the main sensor for protein folding and the main actuator of the ERSR. In a collaboration between the Southern Research Institute and the NIH Chemical Genomics Center, a cell based screen was developed that reliably uses GRP78 as a sensor to identify small molecules as inducers of ERSR. In resting conditions, GRP78 binds proteins and acts as a natural repressor. Once unfolded proteins are present in the ER, GRP78 releases some of the repressors and binds to the unfolded proteins. The release of the repressors executes the ERSR program. Using a human glioma cell line in a miniaturized, luminescent format, a high-throughput screen was developed to identify actuators of the ERSR. In this assay, hits identified in the primary ERSR screen were characterized for their effects on wild type GRP78 upregulation using a western blot secondary assay. NIH Chemical Genomics Center [NCGC] […]

**Q.** With `Cc1noc(C)c1C(=O)N1CCC2(CCCN(C(c3ccccc3)c3ccccc3)C2)CC1` as the compound, how does the outcome read?
**A.** active; yes
